Data on 10 molecules can be found in PubChem BioAssay (EPA / NIEHS).

Results filed as inconclusive are left out. Active and inactive are the calls of the source. How the source made its calls, unless noted: active means hit-call score of the fitted dose curve at least 0.9, where 1 is the maximum; inactive means score below 0.9.

Assay [1] relates to Thyroperoxidase (TPO), gene 54314. In words: CCTE_Simmons_AUR_rTPO: CCTE's Amplex UltraRed Assay for Thyroperoxidase (TPO) Inhibition, Simmons Lab (AID 2283662; active means hit-call score of the fitted dose curve at least 0.9, where 1 is the maximum;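 further: potency for loss of signal meaning inhibition of peroxidase activity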). Summed up:
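Rat thyroid microsomes (5 ug protein) with 25 uM Amplex UltraRed and 300 uM H2O2 in 200 mM phosphate buffer, 30 min at 37C in dark; fluorescence 544/590 nm. Eight concentrations, 5 nM–87.5 uM final, 0.5% DMSO, triplicate biological replicates.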

Assay [2] deals with Luciferin 4-monooxygenase (Photinus pyralis) (UniProt P08659). In words: CCTE_Simmons_QuantiLum_inhib_2: CCTE's Firefly Luciferase Inhibition Assay, Simmons Lab (AID 2283767; active means hit-call score of the fitted dose curve at least 0.9, where 1 is the maximum). The gist of the method:
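Cell-free QuantiLum luciferase, 5 ng/well; compounds 5 nM–87.5 uM final, 8 conc, 0.5% DMSO; 30 min, 37C, dark. Detection reagent (150 uM D-luciferin, 147 uM dATP, CoA, DTT, pH 7.8 final) injected per well, kinetic luminescence. Triplicate biological replicates.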

Assay [3] concerns Brachyury (BRA) Protein Expression, Deisenroth Lab, TBXT (gene 6862). In words: CCTE_Deisenroth_DEVTOX-GLR_legacy_Bra: (Legacy) CCTE's DevTox GLR-Endo Assay Evaluation of Brachyury (BRA) Protein Expression, Deisenroth Lab (AID 2284329). The gist of the method:
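High-content imaging of fixed RUES2-GLR cells after a 48-hour differentiation with two compound exposures yields percent cells whose Bra signal exceeds pluripotent control median by 5x BMAD; values are baseline-corrected to DMSO.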

Assay [4] is described as follows: CCTE_Deisenroth_DEVTOX-GLR_legacy_CellCount: (Legacy) Viability Assessment in CCTE's DevTox GLR-Endo Assay, Deisenroth Lab (AID 2284331). The settings on record: actives raise or lower the signal. Summed up:
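Human pluripotent RUES2-GLR cells differentiated 48 h with two 24-h-interval exposures, 10-point 1 nM–200 uM series, 0.2% DMSO. Fixed nuclei counted by high-content imaging (5 fields/well); bidirectional fit vs DMSO, n≥4.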

Assay [5] deals with SRY-box transcription factor 2 (SOX2) Protein Expression, Deisenroth Lab, SOX2 (gene 6657). In words: CCTE_Deisenroth_DEVTOX-GLR_Endo_SOX2: CCTE's DevTox GLR-Endo Assay Evaluation of SRY-box transcription factor 2 (SOX2) Protein Expression, Deisenroth Lab (AID 2284412; active means hit-call score of the fitted dose curve at least 0.9, where 1 is the maximum). The gist of the method: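 Endpoint is percent SOX2-positive cells (SOX2+ count/total cells) minus 0.2% DMSO control, from high-content imaging of fixed, nuclear-stained RUES2-GLR cells. Dosing twice at 24 h intervals over 48 h differentiation, 1 nM–200 uM in 10 points.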

In assay [6] the test system is Brachyury (BRA) Protein Expression, TBXT (gene 6862). In words: CCTE_Deisenroth_DEVTOX-GLR_Endo_BRA: CCTE's DevTox GLR-Endo Assay Evaluation of Brachyury (BRA) Protein Expression, Deisenroth Lab (AID 2284417). Summed up: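 RUES2-GLR pluripotent cells differentiated 48 h with two chemical exposures 24 h apart, 10-point range 1 nM - 200 uM. Percentage of BRA+ cells per total count by high-content imaging, minus 0.2% DMSO control.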

Assay [7] can be described thus: CCTE_Deisenroth_DEVTOX-GLR_Endo_CellCount: Viability Assessment in CCTE's DevTox GLR-Endo Assay, Deisenroth Lab (AID 2284420). Summed up: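 Human pluripotent RUES2-GLR line; 24 h pre-seed; 48 h endoderm-directed differentiation; 2 doses, q24h; 10 conc., 1 nM - 200 uM; fix + nuclear dye; 5 fields/well imaged; readout = nuclei count, % change vs 0.2% DMSO; n=4.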
For assay [8], the system named is SRY-box transcription factor 17 (SOX17) Protein Expression, Deisenroth Lab, SOX17 (gene 64321). In words: CCTE_Deisenroth_DEVTOX-GLR_Pluri_SOX17: CCTE's DevTox GLR-Pluri Assay Evaluation of SRY-box transcription factor 17 (SOX17) Protein Expression, Deisenroth Lab (AID 2284427; active means hit-call score of the fitted dose curve at least 0.9, where 1 is the maximum). The gist of the method:
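Human RUES2-GLR pluripotent line; 24 h seeding, 48 h defined-media differentiation, 2 doses q24h, 10 conc 1 nM - 200 uM. Fix, nuclear stain, image 5 fields/well. Endpoint = %SOX17+ minus 0.2% DMSO; n=4.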

Assay [9] relates to SRY-box transcription factor 2 (SOX2) Protein Expression, Deisenroth Lab, SOX2 (gene 6657). In words: CCTE_Deisenroth_DEVTOX-GLR_Pluri_SOX2: CCTE's DevTox GLR-Pluri Assay Evaluation of SRY-box transcription factor 2 (SOX2) Protein Expression, Deisenroth Lab (AID 2284428). The gist of the method:
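Steps: seed RUES2-GLR cells for 24 h; start 48 h differentiation in defined media; dose test chemicals at 0 and 24 h (1 nM–200 uM); fix, stain nuclei, image; compute SOX2+ percentage against 0.2% DMSO wells.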

Assay [10] has as its system Brachyury (BRA) Protein Expression, Deisenroth Lab, TBXT (gene 6862). In words: CCTE_Deisenroth_DEVTOX-GLR_Pluri_BRA: CCTE's DevTox GLR-Pluri Assay Evaluation of Brachyury (BRA) Protein Expression, Deisenroth Lab (AID 2284429; active means hit-call score of the fitted dose curve at least 0.9, where 1 is the maximum). The gist of the method:
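Mesoderm readout after 48 h differentiation of human RUES2-GLR cells, dosed twice (24-h intervals) at 1 nM - 200 uM. BRA+ frequency from fluorescence imaging of fixed, nuclear-stained cells, DMSO-corrected.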

Assay [11] is described as follows: CCTE_Deisenroth_DEVTOX-GLR_Pluri_CellCount: Viability Assessment in CCTE's DevTox GLR-Pluri Assay Evaluation of Total Cell Counts, Deisenroth Lab (AID 2284430). Summed up:
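Cytotoxicity readout: fluorescent nuclei counts by high-content imaging, expressed as percent change relative to 0.2% DMSO. Human RUES2-GLR pluripotent line differentiated 48 h, dosed twice at 24-h intervals across 1 nM - 200 uM (10 points).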

Assay [12] concerns the target T1, Thyroid hormone receptor alpha (Rattus norvegicus) + Thyroid hormone receptor beta (Rattus norvegicus) (UniProt P18113+P63059). In words: TOX21_TR_LUC_GH3_Agonist_Followup: Tox21 GH3 Thyroid Hormone Receptor Agonism Luciferase Follow-Up Assay (AID 2283939; active means hit-call score of the fitted dose curve at least 0.9, where 1 is the maximum). Summed up:
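Agonist-mode confirmatory run: 15 concentrations (5 nM to 92 uM final) on GH3 rat pituitary cells, 24 h at 37C/5% CO2, T3 as positive control. Luminescence read with ONE-Glo after 30 min.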

In the next assay the target is THRA (gene 7067) (UniProt P10827). In words: TOX21_TRA_COA_Agonist_Followup_ratio: Tox21 Thyroid Hormone Receptor alpha Agonism through Coactivator Recruitment Follow-Up Assay, Ratio (AID 2283948). Summed up: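 Follow-up specificity assay in which TRα ligand-binding domain, expressed as a GST fusion, recruits a fluorescein-labelled SRC-2 peptide. Energy transfer from a terbium anti-GST antibody gives the acceptor/donor ratio, fitted upward relative to DMSO.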
Sequence of THRA (gene 7067) (P10827 whole entry, looked up, the tested form may be a part): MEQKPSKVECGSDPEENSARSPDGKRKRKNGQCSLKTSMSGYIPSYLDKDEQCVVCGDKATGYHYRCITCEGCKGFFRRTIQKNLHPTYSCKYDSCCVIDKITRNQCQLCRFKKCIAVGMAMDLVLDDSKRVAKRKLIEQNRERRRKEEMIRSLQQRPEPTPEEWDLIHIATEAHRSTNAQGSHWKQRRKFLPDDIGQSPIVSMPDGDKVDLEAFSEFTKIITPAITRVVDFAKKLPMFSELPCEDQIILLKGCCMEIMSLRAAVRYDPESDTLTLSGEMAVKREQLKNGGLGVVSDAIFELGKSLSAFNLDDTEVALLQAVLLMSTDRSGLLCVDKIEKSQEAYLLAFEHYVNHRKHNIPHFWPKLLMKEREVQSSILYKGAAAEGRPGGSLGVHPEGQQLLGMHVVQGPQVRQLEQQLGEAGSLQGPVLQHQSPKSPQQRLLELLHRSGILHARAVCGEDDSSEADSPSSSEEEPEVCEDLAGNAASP

In assay [13] the target is THRB (gene 7068) (UniProt P10828). In words: TOX21_TRB_BLA_Agonist_Followup_ratio: Tox21 Thyroid Hormone Receptor beta Agonism Beta-lactamase (BLA) Follow-Up Assay, Ratio (AID 2283954; active means hit-call score of the fitted dose curve at least 0.9, where 1 is the maximum). The gist of the method: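 Agonist mode: compounds (11-point, triplicate) incubated 18 h with HEK293T cells carrying GAL4-DBD/human TRβ-LBD and UAS-β-lactamase. Blue/green (460/530 nm) FRET ratio read after 2 h CCF4-AM loading; CellTiter-Glo viability run in the same plates.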
Sequence of THRB (gene 7068) (P10828 whole entry, looked up, the tested form may be a part): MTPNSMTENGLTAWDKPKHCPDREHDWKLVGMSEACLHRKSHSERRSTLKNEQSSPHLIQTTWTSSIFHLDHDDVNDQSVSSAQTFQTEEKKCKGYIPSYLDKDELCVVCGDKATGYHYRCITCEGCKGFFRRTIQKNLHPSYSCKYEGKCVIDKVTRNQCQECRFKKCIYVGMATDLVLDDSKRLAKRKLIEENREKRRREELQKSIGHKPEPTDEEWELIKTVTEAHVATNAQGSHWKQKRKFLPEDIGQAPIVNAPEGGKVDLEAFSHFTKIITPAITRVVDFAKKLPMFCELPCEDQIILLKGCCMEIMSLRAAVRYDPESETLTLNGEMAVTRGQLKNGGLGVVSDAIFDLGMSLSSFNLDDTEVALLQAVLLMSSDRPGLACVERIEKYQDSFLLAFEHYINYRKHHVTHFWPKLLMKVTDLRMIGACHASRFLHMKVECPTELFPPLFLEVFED

For assay [14] the target is unchanged. In words: TOX21_TRB_COA_Agonist_Followup_ratio: Tox21 Thyroid Hormone Receptor beta Agonism through Coactivator Recruitment Follow-Up Assay, Ratio (AID 2283963). The gist of the method:
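Cell-free TR-FRET coactivator recruitment: GST-tagged TRβ LBD (5.0 nM) with 0.10% BSA incubated with compound, then fluorescein-SRC-2 peptide (200 nM) and Tb-anti-GST antibody (2 nM) added. 520:495 nm ratio normalized to DMSO (0%) and T3 (100%).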

The target of assay [15] is Retinoic acid receptor RXR-alpha (Homo sapiens) (UniProt P19793). In words: TOX21_TR_RXR_BLA_Agonist_Followup_ratio: Tox21 Thyroid Hormone Receptor beta Retinoid X Receptor alpha (RXRa) Agonism Beta-lactamase (BLA) Follow-Up Assay, Ratio (AID 2283968; active means hit-call score of the fitted dose curve at least 0.9, where 1 is the maximum). The gist of the method:
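Read-out: blue/green (460:530 nm) FRET ratio from cleaved vs uncleaved CCF4 substrate, fitted for gain of signal relative to DMSO. Cells: HEK293T with RXRa-UAS-bla reporter; 16 h compound exposure, 11 concentrations, triplicate.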

Assay [16] is described as follows: TOX21_TR_RXR_BLA_Agonist_Followup_viability: Viability Assessment in the Tox21 Thyroid Hormone Receptor beta Retinoid X Receptor alpha (RXRa) Agonism Beta-lactamase (BLA) Follow-Up Assay (AID 2283970; active means hit-call score of the fitted dose curve at least 0.9, where 1 is the maximum). The gist of the method: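 CellTiter-Glo ATP quantitation as viability read-out in RXRa-bla HEK293T cells (2,500/well, charcoal-stripped 2% FBS medium), 16h compound incubation at 37C. Loss of signal versus DMSO taken as cytotoxicity, analyzed by bidirectional curve fitting.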

Assay [17] can be described thus: CCTE_Harrill_HTTr_CellCount_MCF7: CCTE's Cell Proliferation Assessment for the High-Throughput Transcriptomics (HTTr) Platform, Harrill Lab (AID 2284012; active means hit-call score of the fitted dose curve at least 0.9, where 1 is the maximum;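 further: count of Hoechst-stained nuclei per well by high-content imaging in MCF-7 cells; cells exposed to compound for six hours; intended direction is loss of nuclei count meaning fewer cells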). The gist of the method: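 Readout: Hoechst nuclear count by high-content imaging. MCF-7, 8-point dilution series, 6 h exposure. Bidirectional fit vs DMSO baseline.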
Assay [18] deals with T1, Thyroid hormone receptor alpha (Rattus norvegicus) + Thyroid hormone receptor beta (Rattus norvegicus). In words: TOX21_TR_LUC_GH3_Antagonist_Followup: Tox21 GH3 Thyroid Hormone Receptor Antagonism Luciferase Follow-Up Assay (AID 2283942; active means hit-call score of the fitted dose curve at least 0.9, where 1 is the maximum). The gist of the method: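 In a GH3 luciferase reporter line, test chemicals spanning 92 uM to 5nM final are co-incubated 24 h with 1.0 nM T3. Activity is expressed as relative luminescence units and analysed relative to DMSO.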

Assay [19] in a line: CCTE_Shafer_MEA_dev_firing_rate_mean: CCTE's Neural Network Formation Assay for Mean Firing Rate, Shafer Lab (AID 2284031).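 Further: AUC of well mean spike rate recorded on DIV 5 7 9 and 12; curve fitted for loss of firing so AC50 reflects decreased mean firing rate.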 The gist of the method:
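Read-out: spike count/recording length, averaged over active electrodes, then AUC across days 5, 7, 9, 12. Rat cortical cultures on MEA; continuous 12-day exposure, media and treatment renewed DIV 5, 9; DMSO baseline.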

Sequence of Luciferin 4-monooxygenase (Photinus pyralis) (P08659 whole entry, looked up): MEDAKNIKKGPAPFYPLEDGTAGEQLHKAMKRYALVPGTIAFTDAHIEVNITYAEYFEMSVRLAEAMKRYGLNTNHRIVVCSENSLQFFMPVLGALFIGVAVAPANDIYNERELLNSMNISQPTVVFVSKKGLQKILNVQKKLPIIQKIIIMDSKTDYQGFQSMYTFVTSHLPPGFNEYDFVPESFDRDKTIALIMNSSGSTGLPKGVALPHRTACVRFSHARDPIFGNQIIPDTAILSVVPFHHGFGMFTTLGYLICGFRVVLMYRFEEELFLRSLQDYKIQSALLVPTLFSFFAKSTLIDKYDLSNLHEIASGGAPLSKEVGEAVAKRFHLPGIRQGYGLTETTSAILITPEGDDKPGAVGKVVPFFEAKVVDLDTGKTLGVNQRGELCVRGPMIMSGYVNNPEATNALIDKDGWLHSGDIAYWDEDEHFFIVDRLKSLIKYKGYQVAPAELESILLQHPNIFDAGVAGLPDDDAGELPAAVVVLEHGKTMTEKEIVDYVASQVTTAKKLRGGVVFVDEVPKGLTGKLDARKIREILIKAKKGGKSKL
T1 sequence (P63059 whole entry, looked up): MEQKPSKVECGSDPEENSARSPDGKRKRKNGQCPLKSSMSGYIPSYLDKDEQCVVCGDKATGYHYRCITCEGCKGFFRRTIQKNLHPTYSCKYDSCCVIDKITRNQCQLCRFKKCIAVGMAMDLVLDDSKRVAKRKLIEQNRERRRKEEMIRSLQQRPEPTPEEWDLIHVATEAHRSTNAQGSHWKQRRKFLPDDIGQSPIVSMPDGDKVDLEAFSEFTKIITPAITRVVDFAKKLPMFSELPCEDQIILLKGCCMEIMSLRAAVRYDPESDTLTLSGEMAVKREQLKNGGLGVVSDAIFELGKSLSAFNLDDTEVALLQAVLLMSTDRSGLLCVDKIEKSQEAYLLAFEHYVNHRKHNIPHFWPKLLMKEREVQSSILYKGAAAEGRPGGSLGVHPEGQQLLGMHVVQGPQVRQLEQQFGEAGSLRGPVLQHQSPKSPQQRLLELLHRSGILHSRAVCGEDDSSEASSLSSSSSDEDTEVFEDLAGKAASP
T1 sequence (P18113 whole entry, looked up): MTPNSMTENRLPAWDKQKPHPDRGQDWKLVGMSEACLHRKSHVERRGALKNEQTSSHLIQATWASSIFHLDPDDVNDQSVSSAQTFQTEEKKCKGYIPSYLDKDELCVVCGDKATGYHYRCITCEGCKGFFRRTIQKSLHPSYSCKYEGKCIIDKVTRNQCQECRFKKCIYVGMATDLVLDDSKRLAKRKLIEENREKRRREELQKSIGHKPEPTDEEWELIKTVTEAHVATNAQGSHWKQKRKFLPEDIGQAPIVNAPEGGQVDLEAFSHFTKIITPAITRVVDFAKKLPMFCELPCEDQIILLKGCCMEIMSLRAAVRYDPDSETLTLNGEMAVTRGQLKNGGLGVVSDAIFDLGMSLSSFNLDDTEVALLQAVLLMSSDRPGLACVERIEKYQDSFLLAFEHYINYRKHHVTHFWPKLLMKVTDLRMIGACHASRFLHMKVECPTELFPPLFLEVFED
Sequence of Retinoic acid receptor RXR-alpha (Homo sapiens) (P19793 whole entry, looked up): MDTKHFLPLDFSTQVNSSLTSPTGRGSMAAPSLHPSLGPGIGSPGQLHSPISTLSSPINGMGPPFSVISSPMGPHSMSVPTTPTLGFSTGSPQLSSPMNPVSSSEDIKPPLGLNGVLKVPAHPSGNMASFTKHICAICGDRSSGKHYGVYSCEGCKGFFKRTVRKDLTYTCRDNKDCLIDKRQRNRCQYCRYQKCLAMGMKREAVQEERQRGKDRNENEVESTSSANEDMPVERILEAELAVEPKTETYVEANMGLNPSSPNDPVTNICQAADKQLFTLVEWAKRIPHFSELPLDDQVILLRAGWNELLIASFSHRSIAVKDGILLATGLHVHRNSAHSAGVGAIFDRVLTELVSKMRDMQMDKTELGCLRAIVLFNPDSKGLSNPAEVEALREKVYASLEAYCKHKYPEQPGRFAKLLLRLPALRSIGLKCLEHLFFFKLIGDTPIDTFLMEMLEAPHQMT

By AC50 is commonly meant the midpoint of the concentration-response curve, whichever way the signal moves. Take `Cc1c(N(C)CS(=O)(=O)O)c(=O)n(-c2ccccc2)n1C`: in [1], the AC50 is 8.64 µM (active). For the same molecule, the outcome in assay [2] was inactive.
Take `CCN(CC)CCNC(=O)c1c(C)[nH]c(/C=C2\C(=O)Nc3ccc(F)cc32)c1C`: the AC50 in [1] is 8.81 µM (active); in assay [3], 6.88 µM (active); in assay [4] it was 1.63 µM (active); in assay [5] it was 2.5 µM (active); in assay [6], 0.826 µM (active); in assay [7], 1.62 µM (active). The AC50 was 1.46 µM (active) in assay [8], 0.432 µM (active) in assay [9], 0.264 µM (active) in assay [10] and 1.23 µM (active) in [11]. Also, the molecule was classed as inactive in assay [2].
Consider `Cc1cc(-n2c(=O)[nH]c(=O)n(C)c2=O)ccc1Oc1ccc(S(=O)(=O)C(F)(F)F)cc1`, for which the outcome (in assay [12]; with THRA (gene 7067); with THRB (gene 7068) [13]; in the assay with THRB (gene 7068) [14]; in assay [15]; in assay [16]) was inactive.
As for `CNC(=O)c1cc(Oc2ccc(NC(=O)Nc3ccc(Cl)c(C(F)(F)F)c3)cc2)ccn1`, the AC50 is 0.815 µM (active) in assay [3]; 1.11 µM (active) in [4]; 1.45 µM (active) in assay [5]; 4.31 µM (active) in [6]; 1.08 µM (active) in [7]; 20.9 µM (active) in assay [8]. For the same molecule, the concentration at half-maximal activity (AC50) was 29.3 µM (active) in [9], 1.3 µM (active) in assay [10] and 184 µM (active) in [11].
`Clc1cccc(Cl)c1NC1=NCCN1`: the call in assay [17] was inactive.
On the same count and under the same terms, as for `CCOC(=O)n1ccn(C)c1=S`, the entry is “inactive”.
On to `Cc1cc(Nc2ccccc2C(=O)O)ccc1Cl`, for which the outcome in assay [18] was inactive.
Consider `Cc1c(O)cccc1C(=O)N[C@@H](CSc1ccccc1)[C@H](O)CN1C[C@H]2CCCC[C@H]2C[C@H]1C(=O)NC(C)(C)C`, for which the AC50 in [19] is 0.438 µM (active).
In the case of `Cc1nc2sccn2c(=O)c1CCN1CCC(=C(c2ccc(F)cc2)c2ccc(F)cc2)CC1`, the AC50 in [4] was 9.28 µM (active); in assay [5], 20.4 µM (active); in assay [6] it was 17.7 µM (active); in [7] it was 9.15 µM (active); in assay [9], 16.9 µM (active); in assay [10] it was 24.1 µM (active). The AC50 in assay [11] was 9.92 µM (active). Moreover, in assay [8], the result was inactive.
In the case of `O=C1Cc2cc(CCN3CCN(c4nsc5ccccc45)CC3)c(Cl)cc2N1`, the concentration at half-maximal activity (AC50) was 3.94 µM (active) in [3]; 3.31 µM (active) in assay [4]; 6.29 µM (active) in assay [5]; 4.78 µM (active) in assay [6]; 3.31 µM (active) in assay [7]; 4.27 µM (active) in [9]. Moreover, the AC50 in assay [10] and in assay [11] was 4.26 µM (active) throughout. Moreover, in [8], the result was inactive.
